Results as given in PubChem BioAssay AID2685 (National Center for Advancing Translational Sciences (NCATS), 2010).
The whole screen tested about 320,000 compounds, of which about 2,100 (0.66%) were called active. About 53% were inconclusive and are not listed. Calls come from the whole dose curve; as a rule, active = well fitted inhibition curve with a large enough effect in the signal ratio, with a control signal flat (not every such curve was filed as active); inconclusive = small, poorly fitted or top-dose-only effect, or effect the other way, or a change in a side signal; inactive = flat fitted curve, though single readings scatter; the % refers to the signal ratio. What follows is part of a selection rich in actives, with near analogues and random picks from the rest.

Assay: qHTS Assay for Lipid Storage Modulators in Drosophila S3 Cells;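 for cell number change: cells counted by Cell Tracker Red CMTPX staining in the red channel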; for lipid storage change, negative = inhibition: % is set by controls: 0 for no effect and ±100 for the full control effect
Settings: BODIPY lipid droplet fluorescence, 18-24 h, cells fed with added oleic acid; cell number change: measured here: cell count max response; series mostly up to 46.1 µM; lipid storage change, negative = inhibition: at the top concentration
Source text: NIH Molecular Libraries Probe Production Centers Network [MLPCN] NIH Chemical Genomics Center [NCGC] MLPCN Grant: 1 R03 MH085686-01 Assay Submitter (PI): Beller, Mathias; Max-Planck-Institut fur Biophysikalische Chemie NCGC Assay Overview: Storing lipids as a reservoir for energy or the anabolism of elementary metabolites is a common feature of probably all cells and is conserved from bacteria to humans. The universal cellular lipid storage organelle is the so-called lipid storage droplet (LD). Although ubiquitous, LDs share a simple structure composed of a hydrophobic core that harbors the storage lipids, which is shielded by a droplet-specific phospholipid monolayer to which proteins are attached. The current model of LD biogenesis involves an incorporation of the lipid core into the membrane leaflets of the endoplasmic reticulum (ER) followed by a subsequent budding-like maturation of a LD, which ultimately pinches off. Once released, LD volume can increase by localized lipogenesis or fusion of existing droplet. Storage lipids are re-mobilized enzymatically by lipase activity. Lipase regulation in the adipocyte is heavily studied and involves multiple components including catecholamine signaling, the LD-associated proteins Perilipin and comparative gene identification (CGI-58) and at least two lipases named hormone sensitive lipase (HSL) and adipocyte triglyceride lipase (ATGL). LD regulation outside of the adipocyte is poorly understood and only few components are known. However, there is an urgent need to learn more about ectopic fat depots as mislocalized storage of lipids, for example in the liver or muscle, is an eminent health problem associated with insulin resistance or the metabolic syndrome. We developed a laser-scanning cytometer assay to enable 1,536-well screening and combined the results of the small molecules screen with an RNAi database based on lipid storage.
Triacsin C (Sigma-Aldrich T-4540), an inhibitor of long-chain fatty acyl CoA synthetase that blocks synthesis of triglycerides, was used as a positive control for lipid under-storage. A total of 23 nL of compound solution of different concentrations were transferred to the assay plates using a Kalypsys pin tool equipped with a 1,536-pin array containing 10-nL slotted pins (FP1S10, 0.457-mm diameter, 50.8 mm long; V&P Scientific). One microliter of oleic acid (400 uM) was added, and the plate was lidded with stainless steel rubber gasket lined lids containing pinholes. […] Fluorescence was detected by excitation of the fluorophores with a 488-nm laser on an Acumen Explorer (TTP Lab Tech). The total intensity in channel 2 (500-530 nm) reflected lipid droplet accumulation. Cells were detected using channel 3 (575-640 nm) with 5-um width and 100-um depth filters. The ratio of the number of objects in PMT channel 2 over the number of objects in PMT channel 3 was also calculated. Percent activity was computed relative to an internal control (100% inhibited lipid droplet deposition due to the presence of 20 uM Triacsin C), which was added to 32 wells/plate.
Potency is the fitted concentration of half-maximal effect.

Compound | lipid storage change, negative = inhibition | cell number change [%] | outcome | Potency
C=CCN1c2ccccc2[C@]23C[C@@H](C(=O)OC)N=C2NC(C(=O)OC)=C(C(=O)OC)[C@H]13 | 7.18% (inactive) | 33.7 | – | –
COc1cc(OC)cc(C(=O)/C=C2\Sc3ccccc3N2C)c1 | 0.116% (inactive) | 2.87 | – | –
CCCS(=O)(=O)N1CCCC(C(=O)Oc2ccc(Cl)cc2)C1 (stereo unspecified) | 4.15% (inactive) | 14 | – | –
O=C(c1ccccc1Oc1ccccc1)N1CCN(c2ccc(F)cc2)CC1 | -12.6% (inactive) | 14.1 | – | –
Cc1ccc(S(=O)(=O)c2cc3c(=O)n4cccc(C)c4nc3n(CC3CCCO3)c2=N)cc1C (stereo unspecified) | 13.5% (inactive) | 7.15 | – | –
Cc1nn2c(=O)cc(COC(=O)c3ccc(NC(=O)C(C)(C)C)cc3)nc2s1 | – | 7.59 | – | 3.66 µM (active)
COc1cccc(NC(=O)CN(C)C(=O)CSc2ccc3c(c2)OCCO3)c1 | 18% (inactive) | 2.81 | – | –
COc1ccc(-c2nn(CCC#N)cc2C=C(C#N)C#N)cc1 | 3.12% (inactive) | 16.7 | – | –
Clc1ccc(-c2nnc(Sc3nc4ccccc4o3)c3ccccc23)cc1 | 4.25% (inactive) | -12.5 | – | –
Cc1nc(NCC2CCCO2)c2nnn(Cc3c(F)cccc3Cl)c2n1 (stereo unspecified) | 5.75% (inactive) | -5.53 | – | –
COCCn1nnnc1SCC(=O)N1CCCCC1 | 0.19% (inactive) | 6.22 | – | –
CCS(=O)(=O)N1CCN(S(=O)(=O)c2ccc(S(=O)(=O)NC3CC3)cc2)CC1 | – | 8.57 | – | 6.51 µM (active)
COc1cccc(-c2cccc(NC(=O)C3CCN(CC4CCOC4)CC3)c2)c1 (stereo unspecified) | – | -23.3 | – | 16.4 µM (active)
COc1cccc(NC(=O)C(=O)NCCC2CCCCN2S(=O)(=O)c2ccccc2)c1 (stereo unspecified) | – | -3.85 | – | 9.2 µM (active)
O=C1NCCN1C(=O)C12CC3CC(CC(C3)C1)C2 | 0.211% (inactive) | -1.76 | – | –
CC(=O)c1ccc(NC(=O)CN(C)CC(=O)Nc2cccc(F)c2)cc1 | 7.62% (inactive) | 10.5 | – | –
O=C1/C(=N\S(=O)(=O)c2cccs2)C([n+]2ccccc2)=C([O-])c2ccccc21 | – | -19.9 | – | 20.6 µM (active)
O=C(NP(=O)(N1CCCC1)N1CCCC1)C1=C(N2CCOCC2)/C(=C/c2cccc([N+](=O)[O-])c2)CC1 | 19.1% (inactive) | – | – | –
O=C1CC(c2ccco2)CC(O)=C1C=Nc1cc(Cl)ccc1Cl (stereo unspecified) | 3.89% (inactive) | 10.5 | – | –
CCOC(=O)COc1ccc2c(c1)c(C(C)=O)c(C)n2-c1ccc(OC)cc1 | 9.72% (inactive) | – | – | –
COc1ccccc1CN1CCCCCC1 | 4.08% (inactive) | 10.4 | – | –
O=C(Nc1nc2ccccc2[nH]1)c1ccc(OC(F)F)cc1 | – | -15.1 | inactive | –
Fc1ccc(NC(=S)N2CCCc3ccccc32)cc1 | 7.56% (inactive) | -5.16 | – | –
COc1cc(C(=O)Nc2cc(-c3cn4cccnc4n3)ccc2C)cc(OC)c1OC | 9.88% (inactive) | -3.97 | – | –

Compound | lipid storage change, negative = inhibition | cell number change [%] | outcome | Potency
CCCS(=O)(=O)N1CCCC(C(=O)NCCc2ccccc2)C1 (stereo unspecified) | 4.64% (inactive) | 1.16 | – | –
CC(=O)C1=C(O)C(=O)N(c2ccc(S(N)(=O)=O)cc2)C1c1cccc([N+](=O)[O-])c1 (stereo unspecified) | -11.7% (inactive) | 5.32 | – | –
O=S(=O)(Nc1ccc(-n2cnnn2)cc1)c1ccc(Cl)cc1 | – | -6.89 | inactive | –
CCN(CC)C(c1ccc(F)cc1)c1nnnn1C1CCCCC1 (stereo unspecified) | 10.6% (inactive) | -7.83 | – | –
CO/N=C/CC(=O)Nc1ccc(F)cc1F | 1.73% (inactive) | 16.8 | – | –
CCc1cccc(NC(=O)CCCn2nc(CC)n3c(cc4occc43)c2=O)c1 | – | -27.3 | – | 20.6 µM (active)
O=C(CNc1ccc(F)cc1)N/N=C/c1c(O)ccc2ccccc12 | -10.8% (inactive) | -11.6 | – | –
Cc1ccc(NC(=O)CNC(=O)c2ccc(Br)o2)nc1 | -5.59% (inactive) | – | – | –
COC(=O)CN1C(=O)NC2(CCCc3ccccc32)C1=O (stereo unspecified) | -10.4% (inactive) | 1.11 | – | –
COc1ccc2c(c1)C1=NN(/C(C)=C\C(C)=O)C(c3ccccc3)C1CC2 (stereo unspecified) | -2.18% (inactive) | -20.1 | – | –
O=C(CN1C(=O)NC2(CCc3ccccc32)C1=O)c1ccc(Br)cc1 (stereo unspecified) | -18.9% (inactive) | -20.3 | – | –
N/C(=N\OC(=O)C1CCCCC1)c1cccnc1 | 2.61% (inactive) | -2.17 | – | –
CC(C)CCN(C(=S)Nc1cccc(C(F)(F)F)c1)C(C)c1ccccn1 (stereo unspecified) | – | -20.3 | – | 32.6 µM (active)
CCc1ccc(NC(=O)CN2C(=O)CSC2=O)cc1 | -5.64% (inactive) | -0.41 | – | –
CS(=O)(=O)N1N=C(c2ccccc2)CC1c1cccs1 (stereo unspecified) | 0.108% (inactive) | -4.84 | – | –
CCOc1ccccc1CN1CCNC(=O)C1CC(=O)NCCc1ccccn1 (stereo unspecified) | -15.3% (inactive) | -15.8 | – | –
CCN1C(=NCc2ccco2)N[C@@H](c2cccc(F)c2)C(C(=O)OC)=C1C | -18% (inactive) | 16.3 | – | –
CN(C)c1ccc(C(=S)N2CCN(Cc3ccccc3)CC2)cc1 | 10.1% (inactive) | -4.36 | – | –
CCC1(C(=O)OC)NC(c2ccco2)C2C(=O)N(c3ccccc3)C(=O)C21 (stereo unspecified) | 3.55% (inactive) | 5.03 | – | –
CCCSc1ccc([C@@H]2[C@H]3C(=O)N(CC)C(=O)[C@H]3[C@]3(C(=O)OC)CCCN23)cc1OC | 14.4% (inactive) | 11.7 | – | –
CN1CCc2nc(NC(=O)c3cccc(S(=O)(=O)N4CCc5ccccc54)c3)sc2C1 | – | 12.6 | inactive | –
COc1cc(/C=N/NC(=O)COc2ccc(-n3cnnn3)cc2)ccc1OCC(N)=O | 7.09% (inactive) | 7.43 | – | –
CCOc1ccc(-n2c(N)c(C(=O)NCc3ccco3)sc2=S)cc1 | -2.67% (inactive) | 1.94 | – | –
